The text below walks through data of PubChem BioAssay (Tox21).

Unmarked numbers belong to inactive results. Results filed as inconclusive are left out. Entries that show only a call come without a potency. Active and inactive are the calls of the source. Unless noted, calls come from the whole dose curve; as a rule, active = well fitted curve in the direction sought with a large enough effect in the repeat runs; inconclusive = weak or mixed curves; inactive = no such curve, though single readings can be large; an effect the other way counts as inactive or inconclusive.

Sequence of Androgen receptor (Homo sapiens) (P10275 whole entry, looked up): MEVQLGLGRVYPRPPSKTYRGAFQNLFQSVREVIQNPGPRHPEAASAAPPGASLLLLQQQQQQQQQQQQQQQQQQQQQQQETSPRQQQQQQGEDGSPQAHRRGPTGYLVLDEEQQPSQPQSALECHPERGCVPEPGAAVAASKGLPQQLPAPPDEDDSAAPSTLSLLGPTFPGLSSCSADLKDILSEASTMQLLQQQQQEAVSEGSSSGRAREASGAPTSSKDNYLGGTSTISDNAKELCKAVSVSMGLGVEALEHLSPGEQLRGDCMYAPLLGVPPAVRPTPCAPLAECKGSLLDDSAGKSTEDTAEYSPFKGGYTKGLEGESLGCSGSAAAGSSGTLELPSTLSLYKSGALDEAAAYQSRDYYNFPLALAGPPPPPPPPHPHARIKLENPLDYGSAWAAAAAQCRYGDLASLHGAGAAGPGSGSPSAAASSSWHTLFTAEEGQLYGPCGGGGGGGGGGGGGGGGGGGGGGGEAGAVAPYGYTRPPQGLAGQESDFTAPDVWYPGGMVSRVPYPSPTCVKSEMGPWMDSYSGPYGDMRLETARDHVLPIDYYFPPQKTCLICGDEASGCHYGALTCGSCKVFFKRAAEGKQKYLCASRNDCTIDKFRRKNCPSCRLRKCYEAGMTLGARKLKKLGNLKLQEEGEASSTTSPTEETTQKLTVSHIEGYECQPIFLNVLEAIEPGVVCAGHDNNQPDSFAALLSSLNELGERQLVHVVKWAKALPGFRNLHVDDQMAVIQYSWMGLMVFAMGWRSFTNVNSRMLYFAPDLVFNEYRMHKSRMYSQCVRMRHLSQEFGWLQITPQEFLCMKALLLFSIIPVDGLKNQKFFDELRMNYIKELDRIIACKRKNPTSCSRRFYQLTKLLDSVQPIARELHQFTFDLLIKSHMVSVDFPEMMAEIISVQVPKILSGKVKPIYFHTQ

Tested on in the first assay: not listed separately
Put plainly: qHTS assay to identify small molecule agonists of the estrogen receptor beta (ER-beta) signaling pathway - cell viability counter screen (AID 1259380). Note: nearly all actives have a fitted effect of over 30% in size. To be noted: ER-beta-bla HEK293T viability, CellTiter-Glo luminescence, 16 h; series mostly up to 92.4 µM. An outline of the steps: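 Same-well viability counter screen. Cells: ER-beta-UAS-bla HEK293T, plated 6 hr before compound, in 2% charcoal-stripped FBS. Compound exposure 16 hr, 37C; viability by CellTiter-Glo luminescence after 30 min at room temperature.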
(In general: Quantitative high-throughput screening tests each substance at several concentrations.)
For the molecule `CN1C(=O)CC(C)(c2ccccc2)C1=O` (stereo unspecified), the Potency result is “inactive”.
On the same count and under the same terms, as for `CC(=O)Nc1ccccc1C`, the entry is “inactive”.
On the same count and under the same terms, in the case of `CCCCC(CC)COC(=O)COc1ccc(Cl)cc1C` (stereo unspecified) it was “inactive”; in that of `COc1ccc(CCC(=O)c2c(O)cc(O[C@@H]3O[C@H](CO)[C@@H](O)[C@H](O)[C@H]3O[C@@H]3O[C@@H](C)[C@H](O)[C@@H](O)[C@H]3O)cc2O)cc1O`, “inactive”; in that of `Cc1cc(OI)c(C(C)C)cc1-c1cc(C(C)C)c(OI)cc1C`, “inactive”.
In the case of `CCCOCCOCCO`, the Potency entry is “inactive”.
Take `CC(=O)Nc1ccc(N)cc1`: the Potency entry was “inactive”.
For the molecule `CC1=C(C=O)C(C)(C)CCC1`, the Potency entry was “inactive”.
For `C=CCCCCCCCCCCCCCCCC`, the activity change, negative = cytotoxicity is 5.49% [at 8.39 µM].
With `[O]=[Bi]`, the activity change, negative = cytotoxicity was 4.86% [at 8.39 µM].
Regarding `CN1Cc2cc(C(=O)N3CCC(C4CCNCC4)CC3)ccc2N[C@@H](CC(=O)O)C1=O`, the Potency entry is “inactive”.
Still for that read-out and setting: as for `Cc1ccccc1N1C(=O)c2cc(S(N)(=O)=O)c(Cl)cc2NC1C` (stereo unspecified), the entry is “inactive”; as for `CC(CCO)CCc1ccccc1` (stereo unspecified), “inactive”.
On the same count and under the same terms, in the case of `O=C(O)c1snc(Cl)c1Cl` it was “inactive”.
On to `Cc1nc2ccccc2s1`, for which the Potency entry is “inactive”.
As for `C=CC(=O)NCOCC(C)C`, the Potency entry was “inactive”.
Still for that read-out and setting: in the case of `CCn1cc(C(=O)O)c(=O)c2cc(F)c(N3CCNCC3)nc21` it was “inactive”; in that of `NC(=O)Nc1ccc(Cl)cc1`, “inactive”; in that of `Cc1ccnc2ccccc12`, “inactive”.
As for `CN1CCN(c2c(F)cc3c(=O)c(C(=O)O)cn4c3c2OCN4C)CC1`, the activity change, negative = cytotoxicity was 3.44% [at 19 µM].
On to `NCC1CCCC(CN)C1` (stereo unspecified), for which the Potency result is “inactive”.
On the same count and under the same terms, in the case of `CCC(=O)OC/C=C/c1ccccc1` it was “inactive”; in that of `CCCCCCCCCOC(C)=O`, “inactive”; in that of `O=C(CCCCCCCCC#CI)Oc1ccccc1`, “inactive”.
On the same count and under the same terms, in the case of `CO[C@H]1O[C@H](CO)[C@@H](O)[C@H](O)[C@H]1O` it was “inactive”; in that of `O=S1OCCO1`, “inactive”.
Still for that read-out and setting: as for `O=C(O)C(Cc1cc(I)c(O)c(I)c1)c1ccccc1` (stereo unspecified), the entry is “inactive”; as for `CC(CCc1ccc2c(c1)OCO2)NN` (stereo unspecified), “inactive”; as for `CC(=O)OCC(=O)[C@@]12OC(C)(C)O[C@@H]1C[C@H]1[C@@H]3C[C@H](F)C4=CC(=O)C=C[C@]4(C)[C@@]3(F)[C@@H](O)C[C@@]12C`, “inactive”.
Regarding `CC1CC(O)CC(C)(C)C1` (stereo unspecified), the Potency result was “inactive”.
On the same count and under the same terms, in the case of `CCCCCCOC(=O)C(C)C` it was “inactive”.
Consider `CCCC(=O)O[C@]1(C(=O)COC(=O)CC)CC[C@H]2[C@@H]3CCC4=CC(=O)CC[C@]4(C)[C@H]3[C@@H](O)C[C@@]21C`, for which the activity change, negative = cytotoxicity is 1.26% [at 19 µM].
As to `CCOCCn1c(C2CCN(CCc3ccc(C(C)(C)C(=O)O)cc3)CC2)nc2ccccc21`, the Potency result is “inactive”.
Still for that read-out and setting: in the case of `CCCCOC(=O)CCS` it was “inactive”; in that of `CCCOC(=O)c1ccc(N)cc1`, “inactive”; in that of `CC1(C)C(=O)N(Br)C(=O)N1Cl`, “inactive”.
On the same count and under the same terms, as for `Cc1cc(O)c(C(C)C)cc1Cl`, the entry is “inactive”; as for `CCOC(=O)/C=C/C(=O)O`, “inactive”; as for `O=C(O)c1cccc(O)c1`, “inactive”.

The target of the next assay is Androgen receptor (Homo sapiens) (UniProt P10275). The experiment in a line: qHTS assay to identify small molecule agonists of the androgen receptor (AR) signaling pathway in the presence of an antagonist (AID 1259381; calls by dose curve; note: nearly all actives have a fitted effect of over 15% in size; note: potency is the fitted concentration of half-maximal effect). To be noted: MDA-kb2 MMTV-luciferase, AR agonist + nilutamide, 16 h; series mostly up to 42.5 µM. An outline of the steps:
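Cells are MDA-kb2 (human breast carcinoma, MMTV-luc, AR/GR responsive). Nilutamide is present at 3.0uM final throughout; compounds are added at 15 concentrations and incubated 16hr at 37C before ONE-Glo luminescence detection.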
Consider `COc1ccc(CCC(=O)c2c(O)cc(O[C@@H]3O[C@H](CO)[C@@H](O)[C@H](O)[C@H]3O[C@@H]3O[C@@H](C)[C@H](O)[C@@H](O)[C@H]3O)cc2O)cc1O`, for which the Potency result is “inactive”.
Regarding `CC(=O)Nc1ccc(N)cc1`, the Potency entry is “inactive”.
For the molecule `NCC1CCCC(CN)C1` (stereo unspecified), the Potency result is “inactive”.
On the same count and under the same terms, as for `O=C(CCCCCCCCC#CI)Oc1ccccc1`, the entry is “inactive”; as for `CCCC(=O)O[C@]1(C(=O)COC(=O)CC)CC[C@H]2[C@@H]3CCC4=CC(=O)CC[C@]4(C)[C@H]3[C@@H](O)C[C@@]21C`, 184 nM (active).
Same read-out and setting: in the case of `CCOCCn1c(C2CCN(CCc3ccc(C(C)(C)C(=O)O)cc3)CC2)nc2ccccc21` it was “inactive”; in that of `CCCOC(=O)c1ccc(N)cc1`, “inactive”; in that of `CCOC(=O)/C=C/C(=O)O`, “inactive”.

Tested on in the next assay: not listed separately
Put plainly: qHTS assay to identify small molecule antagonists of the estrogen receptor beta (ER-beta) signaling pathway - cell viability counter screen (AID 1259382). Note: nearly all actives have a fitted effect of over 55% in size. To be noted: ER-beta-UAS-bla HEK293T viability, CellTiter-Glo luminescence, 16 h; series mostly up to 92.4 µM. The gist of the method: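 Following a 6 hr plating period, HEK293T cells carrying a UAS-driven beta-lactamase reporter under ER-beta control received compounds and 1nM E2 (final). After 16 hr at 37C and 2 hr substrate loading, CellTiter-Glo luminescence indicated viability.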
With `CN1C(=O)CC(C)(c2ccccc2)C1=O` (stereo unspecified), the Potency result was “inactive”.
Same read-out and setting: in the case of `CC(=O)Nc1ccccc1C` it was “inactive”; in that of `CCCCC(CC)COC(=O)COc1ccc(Cl)cc1C` (stereo unspecified), “inactive”.
Still for that read-out and setting: in the case of `COc1ccc(CCC(=O)c2c(O)cc(O[C@@H]3O[C@H](CO)[C@@H](O)[C@H](O)[C@H]3O[C@@H]3O[C@@H](C)[C@H](O)[C@@H](O)[C@H]3O)cc2O)cc1O` it was “inactive”.
Same read-out and setting: in the case of `Cc1cc(OI)c(C(C)C)cc1-c1cc(C(C)C)c(OI)cc1C` it was “inactive”.
Turning to `CCCOCCOCCO`, the Potency entry is “inactive”.
Same read-out and setting: in the case of `CC(=O)Nc1ccc(N)cc1` it was “inactive”; in that of `CC1=C(C=O)C(C)(C)CCC1`, “inactive”.
In the case of `C=CCCCCCCCCCCCCCCCC`, the activity change, negative = cytotoxicity was -0.694% [at 8.39 µM].
Same read-out and setting: as for `[O]=[Bi]`, the figure is -2.24% [at 8.39 µM].
For `CN1Cc2cc(C(=O)N3CCC(C4CCNCC4)CC3)ccc2N[C@@H](CC(=O)O)C1=O`, the Potency entry is “inactive”.
Turning to `Cc1ccccc1N1C(=O)c2cc(S(N)(=O)=O)c(Cl)cc2NC1C` (stereo unspecified), the Potency result was “inactive”.
Take `CC(CCO)CCc1ccccc1` (stereo unspecified): the Potency entry was “inactive”.
Still for that read-out and setting: as for `O=C(O)c1snc(Cl)c1Cl`, the entry is “inactive”; as for `Cc1nc2ccccc2s1`, “inactive”; as for `C=CC(=O)NCOCC(C)C`, “inactive”.
The same measure, in the same setting: as for `CCn1cc(C(=O)O)c(=O)c2cc(F)c(N3CCNCC3)nc21`, the entry is “inactive”; as for `NC(=O)Nc1ccc(Cl)cc1`, “inactive”; as for `Cc1ccnc2ccccc12`, “inactive”.
With `CN1CCN(c2c(F)cc3c(=O)c(C(=O)O)cn4c3c2OCN4C)CC1`, the activity change, negative = cytotoxicity was -1.98% [at 19 µM].
Regarding `NCC1CCCC(CN)C1` (stereo unspecified), the Potency entry is “inactive”.
Same read-out and setting: in the case of `CCC(=O)OC/C=C/c1ccccc1` it was “inactive”; in that of `CCCCCCCCCOC(C)=O`, “inactive”; in that of `O=C(CCCCCCCCC#CI)Oc1ccccc1`, “inactive”.
On the same count and under the same terms, as for `CO[C@H]1O[C@H](CO)[C@@H](O)[C@H](O)[C@H]1O`, the entry is “inactive”; as for `O=S1OCCO1`, “inactive”; as for `O=C(O)C(Cc1cc(I)c(O)c(I)c1)c1ccccc1` (stereo unspecified), “inactive”.
Same read-out and setting: in the case of `CC(CCc1ccc2c(c1)OCO2)NN` (stereo unspecified) it was “inactive”; in that of `CC(=O)OCC(=O)[C@@]12OC(C)(C)O[C@@H]1C[C@H]1[C@@H]3C[C@H](F)C4=CC(=O)C=C[C@]4(C)[C@@]3(F)[C@@H](O)C[C@@]12C`, “inactive”; in that of `CC1CC(O)CC(C)(C)C1` (stereo unspecified), “inactive”.
Consider `CCCCCCOC(=O)C(C)C`, for which the Potency entry is “inactive”.
For `CCCC(=O)O[C@]1(C(=O)COC(=O)CC)CC[C@H]2[C@@H]3CCC4=CC(=O)CC[C@]4(C)[C@H]3[C@@H](O)C[C@@]21C`, the activity change, negative = cytotoxicity was 2.67% [at 19 µM].
`CCOCCn1c(C2CCN(CCc3ccc(C(C)(C)C(=O)O)cc3)CC2)nc2ccccc21`: the Potency result is “inactive”.
For the molecule `CCCCOC(=O)CCS`, the Potency result was “inactive”.
The same measure, in the same setting: in the case of `CCCOC(=O)c1ccc(N)cc1` it was “inactive”.
On the same count and under the same terms, as for `CC1(C)C(=O)N(Br)C(=O)N1Cl`, the entry is “inactive”; as for `Cc1cc(O)c(C(C)C)cc1Cl`, “inactive”.
The same measure, in the same setting: as for `CCOC(=O)/C=C/C(=O)O`, the entry is “inactive”; as for `O=C(O)c1cccc(O)c1`, “inactive”.
